Active and inactive are the calls of the source.

Test [1] concerns the target Albumin (Bos taurus) (UniProt P02769). Kind of test: compounds binding labelled BSA control protein – biochemical, small-molecule microarray, Alexa647 label, 635/667 nm fluorescence, artefact control for SMM control protein annotation, profiling panel (AID 1118).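 Also: score merges 667 nm emission intensity and signal-to-noise per printed compound spot.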 The following applies: BSA-A647 binding, fluorescence 635 nm, higher = more signal.
Test [2] in a line: probe aXIP binding to arrayed compounds – biochemical, NeuroSMM set, 635/667 nm fluorescence, primary screen (AID 1119).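 Also: probe is the protein aXip251-270 applied at 1 µg/mL to compound-printed slides; binding of probe to printed compounds measured as 667 nm fluorescence plus signal to noise.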 The following applies: small-molecule microarray, higher = more signal, called active from +8 up or from −8 down.
Test [3] can be described thus: probe aNOTCH3 binding on compound microarray – biochemical, small-molecule microarray, 635/667 nm fluorescence, primary screen (AID 1120).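 Also: probe is a biotin-tagged antibody raised against NOTCH3 rather than NOTCH3 protein; score merges spot fluorescence near 667 nm with spot signal to noise.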 The following applies: higher = more signal.
Test [4] in a line: probe aNOTCH2 binding on compound microarray – biochemical, small-molecule microarray, 635/667 nm fluorescence, primary screen (AID 1121).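 Also: score merges feature fluorescence read at 667 nm with its signal to noise.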 The following applies: higher = more signal.
The target in test [5] is Carbonic anhydrase 2 (Homo sapiens) (UniProt P00918). The experiment in a line: compounds binding carbonic anhydrase 2 – biochemical, small-molecule microarray, Alexa647-labelled CAII, profiling panel (AID 1122). The following applies: CAII-A647 binding fluorescence, higher = more signal.
Test [6] can be described thus: COS7 lysate on small-molecule microarray, probe aHis, 635 nm (AID 1123).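 Also: z-score combines 667nm fluorescence intensity with signal-to-noise per printed compound spot.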 The following applies: COS7 cell lysate, fluorescence, higher = more signal.
Test [7] in a line: probe aLAP1 signal on lysate-treated microarray – cell lysate, small-molecule microarray, COS7 lysate, primary screen (AID 1124).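 Also: lysate comes from COS7 cells expressing LAP1 and is applied at 0.3 µg/mL; score merges spot fluorescence near 667 nm with signal-to-noise over triplicate slides.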 To be noted: probe aLAP1, fluorescence, higher = more signal.
Test [8] deals with Sam68 (KHDRBS1). Kind of test: compounds binding KHDRBS1 protein – biochemical, small-molecule microarray, 635 nm fluorescence, primary screen (AID 1125).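 Also: score merges 667 nm channel intensity with signal to noise over triplicate slides.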 To be noted: higher = more signal.
Test [9] concerns Chordin-like protein 2 (CHRDL2). Kind of test: compounds binding chordin-like 2 – biochemical, small-molecule microarray, 635 nm fluorescence, primary screen (AID 1126).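 Also: printed compound slides probed with Chrdl2 protein at 4 µg/mL for 1 h at 4 C; score merges 667 nm emission intensity with signal to noise over three replicate slides.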 The following applies: fluorescence 635 nm, higher = more signal.
In test [10] the target is Concanavalin-A (Canavalia ensiformis) (UniProt P02866). Kind of test: compounds binding concanavalin A lectin – biochemical, small-molecule microarray, Alexa647 label, 635 nm, artefact control for SMM control protein annotation, primary screen (AID 1127).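 Also: z combines 667 nm emission intensity with signal-to-noise across three replicate slides.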 To be noted: ConA-A647 binding fluorescence, higher = more signal.
Concanavalin-A (Canavalia ensiformis), sequence (P02866 whole entry, looked up): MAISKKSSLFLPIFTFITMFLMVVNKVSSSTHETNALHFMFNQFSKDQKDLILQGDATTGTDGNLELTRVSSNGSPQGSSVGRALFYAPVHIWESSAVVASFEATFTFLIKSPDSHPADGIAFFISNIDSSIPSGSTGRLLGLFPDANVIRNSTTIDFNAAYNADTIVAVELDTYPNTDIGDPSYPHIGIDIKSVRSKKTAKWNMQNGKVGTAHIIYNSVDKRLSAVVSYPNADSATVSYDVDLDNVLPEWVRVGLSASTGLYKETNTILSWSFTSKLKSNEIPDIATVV
Test [11] can be described thus: compounds binding Alexa647 anti-His antibody – biochemical, small-molecule microarray, 635 nm fluorescence, artefact control for SMM control protein annotation, primary screen (AID 1128).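 Also: score merges feature fluorescence with signal-to-noise for each printed compound spot.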 To be noted: higher = more signal.
Test [12] concerns Human papillomavirus type 1a E7 protein (residues 1-88). The experiment in a line: HPV1a E7 small-molecule binders, primary screen, biochemical, small-molecule microarray, residues 1-88, 635 nm (AID 1129). The following applies: small-molecule microarray binding, fluorescence 635 nm; higher = more signal.
Test [13] deals with Focal adhesion kinase 1 (Homo sapiens) (UniProt Q05397). The experiment in a line: PTK2 protein binding on printed compound slides – biochemical, small-molecule microarray, 635/667 nm fluorescence, BSA, DTT, primary screen (AID 1130).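 Also: composite of spot emission at 667 nm and signal to noise over triplicate slides.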 The following applies: 635 nm fluorescence, higher = more signal.
Focal adhesion kinase 1 (Homo sapiens), sequence (Q05397 whole entry, looked up): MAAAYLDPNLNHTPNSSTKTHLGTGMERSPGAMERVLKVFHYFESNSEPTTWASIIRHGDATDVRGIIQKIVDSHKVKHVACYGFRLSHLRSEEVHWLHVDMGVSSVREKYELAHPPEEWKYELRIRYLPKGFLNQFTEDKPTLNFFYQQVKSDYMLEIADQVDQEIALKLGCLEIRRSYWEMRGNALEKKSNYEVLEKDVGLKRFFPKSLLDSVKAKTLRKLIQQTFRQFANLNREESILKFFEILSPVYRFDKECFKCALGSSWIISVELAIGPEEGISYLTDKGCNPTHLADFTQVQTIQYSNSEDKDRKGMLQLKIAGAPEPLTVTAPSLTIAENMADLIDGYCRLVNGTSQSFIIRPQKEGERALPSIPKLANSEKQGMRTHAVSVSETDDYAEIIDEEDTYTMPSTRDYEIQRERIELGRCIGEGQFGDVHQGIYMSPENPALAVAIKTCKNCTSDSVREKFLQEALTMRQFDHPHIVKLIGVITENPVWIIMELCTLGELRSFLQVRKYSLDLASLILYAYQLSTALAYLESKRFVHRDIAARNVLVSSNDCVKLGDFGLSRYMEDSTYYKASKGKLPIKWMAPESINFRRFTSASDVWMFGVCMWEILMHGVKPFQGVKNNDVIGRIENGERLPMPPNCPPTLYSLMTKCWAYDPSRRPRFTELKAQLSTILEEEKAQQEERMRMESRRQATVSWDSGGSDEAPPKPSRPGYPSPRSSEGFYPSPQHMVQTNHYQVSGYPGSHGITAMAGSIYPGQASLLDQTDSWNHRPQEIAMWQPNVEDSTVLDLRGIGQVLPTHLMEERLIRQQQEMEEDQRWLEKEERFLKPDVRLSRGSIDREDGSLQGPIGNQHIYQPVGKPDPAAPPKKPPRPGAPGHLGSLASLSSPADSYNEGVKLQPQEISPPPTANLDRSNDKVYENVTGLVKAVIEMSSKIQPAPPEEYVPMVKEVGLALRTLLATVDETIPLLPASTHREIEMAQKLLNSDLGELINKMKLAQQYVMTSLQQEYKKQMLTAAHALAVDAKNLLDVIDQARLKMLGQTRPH
In test [14] the test system is Fibrinogen (Alexa647-labelled). Kind of test: Alexa647-fibrinogen binding to printed small molecules – biochemical, small-molecule microarray, 635/667 nm fluorescence, artefact control for SMM control-protein annotation, profiling panel (AID 1131).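 Also: z-score merges 667 nm fluorescence with per-spot signal-to-noise over triplicate slides.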 To be noted: fibrinogen-A647 binding fluorescence, higher = more signal.
Test [15] addresses Follistatin (Homo sapiens) (UniProt P19883). Kind of test: FST protein binding to printed compounds – biochemical, small-molecule microarray, 635/667 nm fluorescence, primary screen (AID 1132). To be noted: 635 nm fluorescence, higher = more signal.
Test [16] addresses Fibroblast growth factor 2 (Homo sapiens) (UniProt P09038). The experiment in a line: basic fibroblast growth factor binding to printed compounds – biochemical, small-molecule microarray, 635/667 nm fluorescence, primary screen (AID 1133). The following applies: FGF2, fluorescence 635/667, higher = more signal.
Test [17] in a line: JC-1 mitochondrial potential readout, lung cancer cells – cell-based, A549, JC-1 fluorescence, basal, 24 h, 100 nL, profiling panel (AID 1138).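 Also: A549 lung adenocarcinoma cells under basal conditions with no added stimulus; test concentration not given here.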 The following applies: higher = more signal.
The subject of test [18] is Lefty1. Kind of test: Lefty1 protein binding to printed compounds – biochemical, small-molecule microarray, 635/667 nm fluorescence, primary screen (AID 1139). The following applies: fluorescence 635/667, higher = more signal.
Test [19] has as its system wheat germ agglutinin (Triticum aestivum), Alexa647-labelled. Kind of test: Alexa647-WGA lectin binding to printed small molecules – biochemical, small-molecule microarray, 635/667 nm fluorescence, artefact control for SMM control-protein annotation, profiling panel (AID 1140).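 Also: score merges 667 nm feature emission with signal to noise over triplicate slides.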 To be noted: WGA-A647 binding, 635 nm fluorescence, higher = more signal.
Test [20] concerns the target Luciferin 4-monooxygenase (Photinus pyralis) (UniProt P08659). The experiment in a line: inhibition of purified Photinus pyralis luciferase – biochemical, luminescence, purified enzyme, 2006 set, primary screen (AID 1141).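 Also: cell-free assay with purified firefly luciferase at 100 ng per well in PBS; test concentration not given here.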 To be noted: purified firefly luciferase, SteadyGlo luminescence, 30 min; higher = more signal, called active from +8 up or from −8 down.

Fibroblast growth factor 2 (Homo sapiens), sequence (P09038 whole entry, looked up): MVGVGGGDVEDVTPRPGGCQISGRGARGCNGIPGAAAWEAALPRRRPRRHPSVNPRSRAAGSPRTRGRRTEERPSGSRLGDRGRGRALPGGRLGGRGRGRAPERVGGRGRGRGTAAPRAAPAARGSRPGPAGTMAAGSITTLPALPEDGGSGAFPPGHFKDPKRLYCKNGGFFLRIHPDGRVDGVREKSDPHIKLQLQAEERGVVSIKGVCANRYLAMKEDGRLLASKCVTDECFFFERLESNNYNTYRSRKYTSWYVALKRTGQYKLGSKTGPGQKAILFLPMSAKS
Albumin (Bos taurus), sequence (P02769 whole entry, looked up): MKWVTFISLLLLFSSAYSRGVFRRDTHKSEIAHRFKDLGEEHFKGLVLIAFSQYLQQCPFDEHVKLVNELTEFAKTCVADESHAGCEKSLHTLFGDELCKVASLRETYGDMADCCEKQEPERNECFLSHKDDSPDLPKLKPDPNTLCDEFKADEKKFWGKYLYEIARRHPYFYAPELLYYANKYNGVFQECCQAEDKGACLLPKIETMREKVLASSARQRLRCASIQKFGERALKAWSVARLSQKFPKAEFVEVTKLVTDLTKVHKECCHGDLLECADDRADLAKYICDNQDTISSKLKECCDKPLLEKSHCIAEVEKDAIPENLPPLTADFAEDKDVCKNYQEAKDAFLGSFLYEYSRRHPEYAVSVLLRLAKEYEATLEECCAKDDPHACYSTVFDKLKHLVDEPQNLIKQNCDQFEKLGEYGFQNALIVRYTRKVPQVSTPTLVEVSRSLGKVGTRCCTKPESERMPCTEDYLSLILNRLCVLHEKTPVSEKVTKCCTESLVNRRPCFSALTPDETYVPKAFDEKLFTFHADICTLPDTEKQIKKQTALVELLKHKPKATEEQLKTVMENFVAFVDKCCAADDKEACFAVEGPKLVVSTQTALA
Follistatin (Homo sapiens), sequence (P19883 whole entry, looked up): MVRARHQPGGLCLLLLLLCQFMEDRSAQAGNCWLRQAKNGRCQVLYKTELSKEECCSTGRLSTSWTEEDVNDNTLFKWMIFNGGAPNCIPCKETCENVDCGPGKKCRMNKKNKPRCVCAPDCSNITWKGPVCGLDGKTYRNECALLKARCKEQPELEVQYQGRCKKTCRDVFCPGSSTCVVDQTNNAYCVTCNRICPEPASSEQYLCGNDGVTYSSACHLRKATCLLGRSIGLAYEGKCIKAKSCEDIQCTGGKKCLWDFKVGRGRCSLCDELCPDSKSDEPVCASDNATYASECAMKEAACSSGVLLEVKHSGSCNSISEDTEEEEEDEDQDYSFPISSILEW
Luciferin 4-monooxygenase (Photinus pyralis), sequence (P08659 whole entry, looked up): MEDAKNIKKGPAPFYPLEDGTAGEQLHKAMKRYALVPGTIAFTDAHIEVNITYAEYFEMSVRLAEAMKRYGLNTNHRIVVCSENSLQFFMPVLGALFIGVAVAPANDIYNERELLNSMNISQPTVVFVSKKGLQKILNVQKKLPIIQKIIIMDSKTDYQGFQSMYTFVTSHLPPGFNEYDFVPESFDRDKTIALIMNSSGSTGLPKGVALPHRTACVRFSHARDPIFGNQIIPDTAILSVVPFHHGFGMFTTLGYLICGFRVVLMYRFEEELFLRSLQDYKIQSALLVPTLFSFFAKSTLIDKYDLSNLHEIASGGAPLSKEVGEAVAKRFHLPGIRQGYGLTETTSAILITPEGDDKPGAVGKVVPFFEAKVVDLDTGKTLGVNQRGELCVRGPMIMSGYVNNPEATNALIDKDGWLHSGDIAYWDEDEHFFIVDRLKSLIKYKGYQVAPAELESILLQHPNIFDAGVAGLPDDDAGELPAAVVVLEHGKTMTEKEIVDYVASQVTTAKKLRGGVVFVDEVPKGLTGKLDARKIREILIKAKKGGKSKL

As to `CCOC(=O)C[C@H]1[C@H](OC(=O)c2cc3ccccc3oc2=O)[C@@H](NC(=O)c2ccc3ccccc3n2)c2cc(OCCCO)ccc2N1C(=O)c1ccccc1`, the composite z-score in test [1] is 0.328; in test [3] it was 0.154; in test [4], -0.0424; in test [5] it was 0.639; in test [6], 0.476; in test [7], 0.668. The composite z-score in test [8] came out at 0.604; in [9] it was 0.789; in [10], 0.728; in test [11], 1.06; in test [12], 0.803; in test [13], 0.513. Besides, the composite z-score turned out to be 0.584 in test [14]; 1.14 in test [15]; 1.23 in test [16]; 0.606 in [18]; 0.354 in [19]. For the same molecule, in test [2], the composite Z-score was 0.946 (inactive). Also, the z-score in test [17] was -0.837; in test [20], 0.497 (inactive).
Take `O=C1O[C@@H](c2ccccc2)[C@@H](c2ccccc2)N2[C@@H](c3ccc(OCCO)cc3)[C@]3(C(=O)Nc4ccc(C#CCCO)cc43)[C@@H](C(=O)N3CCCCCCC3)[C@H]12`: the composite z-score in test [1] came out at 0.259; in test [3] it was 1.66; in test [4], 0.745; in test [5], 0.896; in test [6], 3.6; in test [7], 1.02. In addition, the composite z-score in test [8] came to 1.3; in [9], 1.25; in test [10], 1.15; in test [11], 1.86; in [12] it was 1.17; in test [13], 0.782. The composite z-score in test [14] stood at 0.965; in [15] it was 1.39; in test [16], 0.585; in test [18], 1.56; in test [19], 1.35. Moreover, in test [2], the composite Z-score is 7.58 (inactive). The results for the z-score in test [17] and in test [20] were -0.287 and -1.62 (inactive), respectively.
For the molecule `CC(C)NC(=O)[C@@H]1c2ccccc2C(=O)N(CC23CC4CC(CC(C4)C2)C3)[C@H]1c1ccc(CO)cc1`, the composite z-score is 0.283 in test [1]; 0.106 in test [3]; -0.125 in test [4]; 0.25 in test [5]; 1.65 in [6]; 0.397 in test [7]. Moreover, the composite z-score is 1.3 in test [8]; 0.533 in test [9]; 1.08 in [10]; 0.526 in test [11]; 1.23 in test [12]; 0.417 in [13]. Besides, the composite z-score is 0.973 in test [14]; 1.35 in test [15]; 0.615 in test [16]; 0.822 in test [18]; 0.298 in test [19]. For the same molecule, the composite Z-score in [2] was -0.178 (inactive). For the same molecule, the z-score in [17] was 0.689; in test [20] it was 0.892 (inactive).
On to `COc1ccc(OC[C@H]2Cc3c(-c4ccccc4)nc4c(c3CO2)CN(CCOc2ccccc2)CC4)cc1`, for which the composite z-score in test [1] is 0.445; in test [3] it was 0.0562; in test [4], -0.108; in [5], 0.234; in [6], 0.678; in test [7], 0.379. Further, the composite z-score in test [8] came to 1.07; in [9], 0.419; in [10] it was 1.08; in test [11] it was 1.78; in test [12] it was 0.928; in test [13], 0.169. Also, the composite z-score in test [14] amounted to 0.811; in [15], 0.923; in test [16], 0.596; in test [18], 1.25; in test [19], 0.387. For the same molecule, the composite Z-score in test [2] was 0.812 (inactive). Further, the z-score is 0.774 in test [17] and -0.356 (inactive) in test [20].
For the molecule `c1ccc(C2NCCc3c2[nH]c2ccccc32)cc1` (stereo not given), the composite z-score in [1] is 0.0809; in [3], 0.0876; in test [4] it was -0.053; in test [5], 0.743; in test [6], -0.0295; in test [7], -0.0502. Besides, the composite z-score in test [8] was -0.409; in test [9] it was 0.195; in test [10], -0.082; in test [11] it was 0.191; in test [12], -0.805; in test [13], -0.0707. The composite z-score in test [14] is -1.82; in test [15], 0.236; in [16], 0.737; in test [18] it was 0.588; in test [19] it was 0.466. In addition, the composite Z-score in [2] was -0.0389 (inactive). The figures for the z-score in test [17] and in test [20] were -0.104 and 0.495 (inactive), respectively.
